In PubChem BioAssay (EPA / NIEHS):
Active and inactive are the calls of the source. Rule for the calls: active = hit-call score of the fitted dose curve at least 0.9, where 1 is the maximum; inactive = score below 0.9.

Legend:
[1] = target: CCAAT/enhancer-binding protein beta (Homo sapiens) (UniProt P17676); experiment: ATG_C_EBP_CIS: Attagene CIS-FACTORIAL HepG2 Assay for human CCAAT/Enhancer Binding Protein (C/EBP) beta (AID 2282927); details: HepG2 Attagene cis-factorial transcription factor reporter; actives raise or lower the signal
In short: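 Transiently transfected HepG2 (MRTU library, endogenous TF-driven promoters); 24 h dosing; total RNA → oligo(dT) RT → PCR → 6-FAM primer extension → HpaI digest → CE; fit bidirectionally vs DMSO.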

[2] = ATG_CMV_CIS: Attagene CIS-FACTORIAL HepG2 Assay for human CMV (Internal Marker) (AID 2282928); details: HepG2 CMV promoter reporter, transcription factor profiling; actives raise or lower the signal;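 note: endpoint acts as a background internal control marker rather than a target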
In short: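 Endogenous transcription factor activity read in HepG2 via transfected cis-promoter reporter units. After 24 h dosing, reporter mRNA measured by RT-PCR/capillary electrophoresis; gain or loss of signal fit relative to DMSO.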

[3] = ATG_DR4_LXR_CIS: Attagene CIS-FACTORIAL HepG2 Assay for human Liver X Receptor (LXR), DR4 submotif (AID 2282929); details: HepG2 Attagene DR4 cis-reporter, mRNA transcription; actives raise or lower the signal
In short: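 Transiently transfected HepG2 liver cells; cis-regulated reporters; 24 h dosing. RT-PCR plus CE read-out of reporter mRNA. DMSO baseline, bidirectional curve fitting.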

[4] = ATG_AP_1_CIS: Attagene CIS-FACTORIAL HepG2 Assay for human Activator Protein 1 (AP-1) (AID 2282931); details: HepG2 Attagene cis-factorial AP-1 reporter mRNA; actives raise or lower the signal
In short: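 We transfected HepG2 cells transiently with a set of cis-regulated reporter transcription units, dosed them for 24 h, and quantified reporter mRNA via RT-PCR and capillary electrophoresis, scoring gain or loss of signal relative to DMSO.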

[5] = ATG_BRE_CIS: Attagene CIS-FACTORIAL HepG2 Assay for human Bone Morphogenetic Protein (BMP) Response Element (BRE) (AID 2282933); details: HepG2 BMP response element reporter, Attagene transcription factor profiling; actives raise or lower the signal
In short: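 Endogenous transcription factor activity read in transiently transfected HepG2 cells after 24 h chemical exposure. Bidirectional curve fitting against DMSO; readout is reporter transcript level by RT-PCR with capillary electrophoresis of labelled products.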

[6] = ATG_E_Box_CIS: Attagene CIS-FACTORIAL HepG2 Assay for human Enhancer Box (E-box) (AID 2282936); details: HepG2 E-box cis-reporter transcription, actives raise or lower the signal
In short: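 First, HepG2 cells receive multiple cis-regulated reporter constructs by transient transfection. Next, chemicals are applied for 24 h. Finally, reporter mRNA is quantified via RT-PCR and capillary electrophoresis, with DMSO as baseline.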

[7] = ATG_EGR_CIS: Attagene CIS-FACTORIAL HepG2 Assay for human Early Growth Response 1 (EGR1) (AID 2282938); details: HepG2 Attagene CIS-FACTORIAL EGR reporter mRNA; actives raise or lower the signal
In short: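 Multiplexed cis-reporter system in human hepatoma HepG2 cells, transiently transfected. Cells are dosed for 24 h; reporter transcripts are amplified, fluorescently tagged and sized by capillary electrophoresis, with DMSO as negative control.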

[8] = ATG_M_19_CIS: Attagene CIS-FACTORIAL HepG2 Assay for M19 Transcription Factor (Internal Marker) (AID 2282939); details: HepG2 Attagene CIS-FACTORIAL M19 internal marker reporter; actives raise or lower the signal
In short: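 Internal marker readout, fitted in both directions against DMSO, from HepG2 cells carrying transfected cis-element reporter constructs; RT-PCR and capillary electrophoresis of reporter mRNA after 24 h exposure.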

[9] = ATG_Ets_CIS: Attagene CIS-FACTORIAL HepG2 Assay for human Erythroblast Transformation Specific (ETS) (AID 2282941); details: HepG2 ETS cis-reporter transcription, actives raise or lower the signal
In short: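 Steps: transfect HepG2 with multiple reporter units; treat compound 24 h; isolate RNA, DNase-treat, reverse-transcribe; PCR-amplify, label with 6-FAM, digest with HpaI; separate by capillary electrophoresis. Activity fitted both directions versus DMSO.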

[10] = ATG_FoxO_CIS: Attagene CIS-FACTORIAL HepG2 Assay for human Forkhead box O (FoxO) (AID 2282943); details: HepG2 Attagene cis-reporter, FoxO element, mRNA; actives raise or lower the signal
In short: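 Read-out: fluorescence of 6-FAM-labelled reporter cDNA fragments resolved by capillary electrophoresis. Transiently transfected HepG2 cells were dosed for 24 h; activity fitted in both directions relative to DMSO controls.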

[11] = ATG_GATA_CIS: Attagene CIS-FACTORIAL HepG2 Assay for human GATA Binding Protein (AID 2282944); details: HepG2 GATA cis-element reporter, Attagene multiplex mRNA; actives raise or lower the signal
In short: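 Reporter transcripts from a GATA cis-regulated unit, among multiplexed reporters in transfected HepG2 cells, were measured by RT-PCR with capillary electrophoresis after 24 h dosing. Induction or loss scored relative to DMSO.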

[12] = ATG_ISRE_CIS: Attagene CIS-FACTORIAL HepG2 Assay for human Interferon Regulatory Factor 1 (IRF1) binding to an Interferon-Stimulated Response Element (ISRE) (AID 2282948); details: HepG2 ISRE cis-reporter (Attagene), mRNA transcription readout; actives raise or lower the signal
In short: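 Transfected HepG2 (multiple reporter transcription units, cis elements) dosed 24 h. RNA → oligo(dT) RT → PCR → 6-FAM primer extension → HpaI → CE. DMSO = negative control/baseline.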

[13] = ATG_M_06_CIS: Attagene CIS-FACTORIAL HepG2 Assay for M06 Transcription Factor (Internal Marker) (AID 2282950); details: HepG2 Attagene CIS-FACTORIAL M06 internal marker reporter; actives raise or lower the signal
In short: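 Serves as a background control readout. Transfected HepG2 exposed to compounds for 24 h, then reporter transcripts quantified by fluorescent RT-PCR and capillary electrophoresis. Both directions fitted against DMSO baseline.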

[14] = ATG_MRE_CIS: Attagene CIS-FACTORIAL HepG2 Assay for human Metal Responsive Element (MRE) (AID 2282954); details: HepG2 MRE cis-reporter transcription, Attagene multiplex; actives raise or lower the signal
In short: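 Fluorescent reporter fragments separated by capillary electrophoresis give mRNA induction for the MRE unit after 24 h treatment of transfected HepG2 cells. Endogenous transcription-factor activity is read; DMSO serves as negative control and baseline.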

[15] = target: Paired box protein Pax-6 (Homo sapiens) (UniProt P26367); experiment: ATG_Pax6_CIS: Attagene CIS-FACTORIAL HepG2 Assay for human Paired Box 6 (PAX6) (AID 2282956); details: HepG2 CIS-FACTORIAL PAX6 reporter transcription, RNA readout; actives raise or lower the signal
In short: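 Transient MRTU transfection of HepG2 → compound exposure 24 h → TriZol RNA, oligo(dT) RT → PCR, 6-FAM primer extension, HpaI cut → capillary electrophoresis; activity fitted both directions against DMSO.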

[16] = ATG_Sox_CIS: Attagene CIS-FACTORIAL HepG2 Assay for human SRY-box transcription factor (SOX) (AID 2282960); details: HepG2 Attagene cis-factorial SOX reporter, mRNA; actives raise or lower the signal
In short: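 Fluorescence-labelled cDNA fragments from reporter transcripts, sized by CE, give the signal. Cells: HepG2, transiently transfected with cis-regulated reporter units. Exposure 24 h; DMSO negative control; bidirectional curve fitting.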

[17] = target: Transcription factor Sp1 (Homo sapiens) (UniProt P08047); experiment: ATG_Sp1_CIS: Attagene CIS-FACTORIAL HepG2 Assay for human Specificity Protein 1 (Sp1) (AID 2282961); details: HepG2 Sp1 cis-reporter transcription, actives raise or lower the signal
In short: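 Chemicals are dosed onto HepG2 cells transfected with multiple cis-promoter reporter constructs, and after 24 h reporter RNA is reverse-transcribed, PCR-amplified and resolved by capillary electrophoresis for fluorescence quantitation; activity is scored up or down against DMSO.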

[18] = target: Signal transducer and activator of transcription 3 (Homo sapiens) (UniProt P40763); experiment: ATG_STAT3_CIS: Attagene CIS-FACTORIAL HepG2 Assay for human Signal Transducer and Activator of Transcription 3 (STAT3) (AID 2282963); details: HepG2, Attagene cis-factorial STAT3 reporter transcription; actives raise or lower the signal
In short: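 Values derive from bidirectional fits relative to DMSO of reporter mRNA levels, measured by RT-PCR with capillary electrophoresis, in HepG2 cells carrying transiently transfected cis-regulated reporter units and exposed 24 h.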

[19] = ATG_TA_CIS: Attagene CIS-FACTORIAL HepG2 Assay for human TA Basal Promoter (AID 2282964); details: HepG2 Attagene CIS-factorial TA basal promoter reporter; actives raise or lower the signal
In short: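 Background-control readout: TA basal promoter reporter mRNA, fitted in both directions relative to DMSO. Measured by RT-PCR and capillary electrophoresis 24 hours after treating HepG2 human liver cells transiently carrying multiplexed cis-regulated reporter constructs.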

[20] = ATG_TCF_b_cat_CIS: Attagene CIS-FACTORIAL HepG2 Assay for human T-Cell-Factor with beta-catenin (TCF/b-cat) (AID 2282965); details: HepG2 TCF/beta-catenin cis-reporter transcription, actives raise or lower the signal
In short: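 HepG2, transient MRTU transfection, cis-element-driven reporters (endogenous TFs). 24 h compound exposure. Readout: reporter mRNA by RT-PCR + 6-FAM primer extension, HpaI digest, capillary electrophoresis. Gain/loss fit vs DMSO baseline.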

Measured: AC50

Chain of Paired box protein Pax-6 (Homo sapiens) (P26367 whole entry, looked up): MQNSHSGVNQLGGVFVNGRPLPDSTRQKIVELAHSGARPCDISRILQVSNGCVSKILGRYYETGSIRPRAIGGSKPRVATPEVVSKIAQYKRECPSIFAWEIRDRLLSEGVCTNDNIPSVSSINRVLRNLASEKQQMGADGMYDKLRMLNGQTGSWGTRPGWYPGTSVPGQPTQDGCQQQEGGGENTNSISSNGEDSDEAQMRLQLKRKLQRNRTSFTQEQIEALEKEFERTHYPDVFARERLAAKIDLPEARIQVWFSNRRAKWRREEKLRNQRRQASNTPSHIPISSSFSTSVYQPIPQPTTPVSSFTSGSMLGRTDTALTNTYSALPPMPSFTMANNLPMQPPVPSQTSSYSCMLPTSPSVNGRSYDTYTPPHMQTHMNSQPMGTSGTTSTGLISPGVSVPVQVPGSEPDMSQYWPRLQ
Chain of Transcription factor Sp1 (Homo sapiens) (P08047 whole entry, looked up): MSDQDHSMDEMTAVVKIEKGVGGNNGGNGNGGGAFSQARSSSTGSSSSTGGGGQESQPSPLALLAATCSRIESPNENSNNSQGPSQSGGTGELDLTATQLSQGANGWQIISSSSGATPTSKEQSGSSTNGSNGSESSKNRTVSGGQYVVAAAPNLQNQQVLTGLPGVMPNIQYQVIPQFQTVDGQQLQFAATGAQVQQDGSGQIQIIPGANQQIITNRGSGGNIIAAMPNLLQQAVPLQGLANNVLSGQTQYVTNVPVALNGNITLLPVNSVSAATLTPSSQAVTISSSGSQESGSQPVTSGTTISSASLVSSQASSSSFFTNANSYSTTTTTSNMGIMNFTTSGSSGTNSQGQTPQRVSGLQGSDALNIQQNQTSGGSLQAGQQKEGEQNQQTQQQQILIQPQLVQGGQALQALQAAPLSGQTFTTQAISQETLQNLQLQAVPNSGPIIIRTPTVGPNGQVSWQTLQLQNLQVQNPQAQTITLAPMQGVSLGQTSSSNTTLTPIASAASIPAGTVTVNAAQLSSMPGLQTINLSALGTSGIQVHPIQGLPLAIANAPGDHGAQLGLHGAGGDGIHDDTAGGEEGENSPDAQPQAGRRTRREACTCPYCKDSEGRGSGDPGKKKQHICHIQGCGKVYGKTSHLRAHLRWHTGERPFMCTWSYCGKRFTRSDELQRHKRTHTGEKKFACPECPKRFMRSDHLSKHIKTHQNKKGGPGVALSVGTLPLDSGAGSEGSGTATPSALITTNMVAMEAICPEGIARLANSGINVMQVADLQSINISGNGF
Chain of Signal transducer and activator of transcription 3 (Homo sapiens) (P40763 whole entry, looked up): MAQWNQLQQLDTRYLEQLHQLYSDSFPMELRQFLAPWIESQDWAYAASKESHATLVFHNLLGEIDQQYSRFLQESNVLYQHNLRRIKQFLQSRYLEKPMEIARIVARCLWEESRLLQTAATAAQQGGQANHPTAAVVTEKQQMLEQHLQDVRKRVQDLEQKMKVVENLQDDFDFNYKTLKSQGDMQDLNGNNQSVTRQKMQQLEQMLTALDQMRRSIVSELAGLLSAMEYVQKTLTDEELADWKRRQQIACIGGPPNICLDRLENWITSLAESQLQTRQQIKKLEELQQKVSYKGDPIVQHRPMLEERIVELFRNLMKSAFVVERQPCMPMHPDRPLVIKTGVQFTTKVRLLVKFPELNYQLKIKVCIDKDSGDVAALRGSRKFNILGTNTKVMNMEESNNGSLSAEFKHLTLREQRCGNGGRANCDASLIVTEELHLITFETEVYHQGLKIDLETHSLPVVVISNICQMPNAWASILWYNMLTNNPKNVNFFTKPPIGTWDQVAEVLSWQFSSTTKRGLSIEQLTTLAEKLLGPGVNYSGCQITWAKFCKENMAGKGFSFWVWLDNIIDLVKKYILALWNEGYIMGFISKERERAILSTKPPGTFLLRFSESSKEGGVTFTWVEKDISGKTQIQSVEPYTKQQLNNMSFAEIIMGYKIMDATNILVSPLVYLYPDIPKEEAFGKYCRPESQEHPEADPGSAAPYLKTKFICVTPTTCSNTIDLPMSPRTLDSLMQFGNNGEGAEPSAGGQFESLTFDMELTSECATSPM
Chain of CCAAT/enhancer-binding protein beta (Homo sapiens) (P17676 whole entry, looked up): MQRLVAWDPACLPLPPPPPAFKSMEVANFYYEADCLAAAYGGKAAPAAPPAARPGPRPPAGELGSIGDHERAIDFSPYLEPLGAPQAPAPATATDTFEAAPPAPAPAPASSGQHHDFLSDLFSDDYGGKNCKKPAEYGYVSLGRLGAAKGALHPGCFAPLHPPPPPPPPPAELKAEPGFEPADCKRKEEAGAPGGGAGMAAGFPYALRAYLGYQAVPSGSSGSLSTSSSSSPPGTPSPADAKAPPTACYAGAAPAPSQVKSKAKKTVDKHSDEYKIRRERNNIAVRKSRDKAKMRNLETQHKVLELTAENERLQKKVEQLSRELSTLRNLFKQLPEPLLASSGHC

CC(C)(C)C(=O)CCl
active: [3] 55.2 µM | [6] 45.2 µM | [14] 77.1 µM
inactive: all other assays above

NNc1ccccc1
inactive: all assays above

CCC1CCC(=O)O1 (stereo not given)
inactive: all assays above

O=[N+]([O-])c1cc([N+](=O)[O-])c2ccccc2c1
active: [2] 23.5 µM | [4] 14.5 µM | [6] 10.5 µM
inactive: all other assays above

O=[N+]([O-])C=Cc1ccccc1
active: [3] 29.6 µM | [4] 57.7 µM | [5] 44.2 µM | [6] 25.5 µM | [7] 14.4 µM | [10] 33.4 µM | [11] 22.1 µM | [12] 27.6 µM | [14] 13.3 µM | [15] 21.1 µM | [16] 20.1 µM | [17] 21.2 µM | [18] 33.4 µM | [20] 18.9 µM
inactive: [1] | [2] | [8] | [9] | [13] | [19]

CC=Cc1ccc2c(c1)OCO2
active: [20] 80.8 µM
inactive: all other assays above

ClC1=C(Cl)[C@]2(Cl)[C@@H]3[C@@H](Cl)[C@H](Cl)C[C@@H]3[C@@]1(Cl)C2(Cl)Cl
inactive: all assays above

CC(=O)c1cc2c(cc1C)C(C)(C)C(C)CC2(C)C (stereo not given)
active: [1] 108 µM | [2] 28.1 µM | [3] 26.1 µM | [4] 26.6 µM | [5] 26.5 µM | [8] 128 µM | [14] 43.8 µM | [15] 100 µM | [17] 27.2 µM | [20] 168 µM
inactive: all other assays above

C=C(Cl)Cl
inactive: all assays above

COC(=O)COc1ccc(Cl)cc1Cl
inactive: all assays above

O=c1c2ccccc2c(=O)c2c1cc(Cl)c1[nH]c3c([nH]c12)c(Cl)cc1c(=O)c2ccccc2c(=O)c13
active: [5] 26.1 µM
inactive: all other assays above

Nc1ccccc1
inactive: all assays above

N#CCCCCC#N
inactive: all assays above

CCCCCCCCCCCCCCCC[N+](C)(C)C
active: [1] 24.1 µM | [2] 48.9 µM | [4] 100 µM | [6] 48.7 µM | [9] 100 µM | [11] 26.6 µM | [12] 27.4 µM | [14] 25.5 µM | [16] 100 µM | [20] 5.71 µM
inactive: all other assays above
